Assay outcomes: PubChem, several laboratories
Hits are enriched below; roughly 4.2% of the tested compounds scored in any of these assays.
GDH-TPI inh = counter-screen for M. tuberculosis FBA inhibitors: GDH-TPI coupled enzymes. GDH-TPI coupled enzyme counterscreen, NADH absorbance. inhibition, % at 4.8 µM. 1.2% of 360,000 active
CCHFV vOTU inh = blocks the CCHF virus ovarian tumor domain protease | CCHFV vOTU protease, Pep-AMC fluorescence | inhibition, % at 11.5 µM | 0.55% of 370,000 active
RecA intein inh = blocks M. tuberculosis RecA intein splicing | P9WHJ3 | cell-free RecA intein splicing, fluorescence | inhibition, % (concentration not given with the values) | 0.75% of 290,000 active | AID 2221; in the data active = inhibition above about 30%
Mtb FBA inh = inhibits M. tuberculosis FBA enzyme | purified M. tuberculosis FBA, fluorescence read-out | 2.3% of 360,000 active | P9WQA3 | inhibition, % at 1 µM; in the data active = inhibition above about 27%
Target sequence (P9WQA3 whole entry, looked up): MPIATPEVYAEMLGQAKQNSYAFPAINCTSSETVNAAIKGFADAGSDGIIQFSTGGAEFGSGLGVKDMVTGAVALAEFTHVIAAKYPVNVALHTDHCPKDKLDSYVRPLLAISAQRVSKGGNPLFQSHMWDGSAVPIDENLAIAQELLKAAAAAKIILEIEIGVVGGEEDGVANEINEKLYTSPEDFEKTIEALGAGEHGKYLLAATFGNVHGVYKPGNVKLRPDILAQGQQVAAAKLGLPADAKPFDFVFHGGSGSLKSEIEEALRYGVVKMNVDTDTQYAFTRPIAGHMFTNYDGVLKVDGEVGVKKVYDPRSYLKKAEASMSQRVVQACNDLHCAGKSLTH
Each line names hits and unclear results; the compound was inactive in the other large screens. Cut-off read from the data, not from the text of the source, unless noted: active = inhibition above about 30%; inactive = the rest.

COc1ccc(C(=O)N2CCCC(C(=O)N3CCCCCC3)C2)cc1 (centres undefined)	none
Cc1c(C(=O)Nc2nnc(C3CC3)s2)oc2c(Cl)cccc12	GDH-TPI inh 37.1
Cc1c(/C=N/NC(=O)c2ccc(O)cc2)c2ccccn2c1C(=O)c1ccc(F)cc1	GDH-TPI inh 31.7
CSc1ccc(/C=C(/NC(=O)c2ccco2)C(=O)NCc2ccco2)cc1	GDH-TPI inh 41
O=C1NC[C@H](CCCCN2C[C@@H](Cc3ccccc3)N(CC3CCCCC3)C(=O)C2=O)N(CCC2CCCCC2)C1=O	none (no result: GDH-TPI inh, RecA intein inh, Mtb FBA inh)
N#CCC[C@H]1CC[C@]2(CCCN(C(=O)C3CCCCC3)C2)O1	none (no result: GDH-TPI inh, RecA intein inh, Mtb FBA inh)
CCN1c2ccccc2-c2nc3ccccc3n2C1c1cccs1 (centres undefined)	Mtb FBA inh active
CCOc1ccc(S(=O)(=O)N2CCN(C(=O)c3ccc(C)c(S(=O)(=O)N4CCOCC4)c3)CC2)cc1	none (no result: RecA intein inh)
Cc1cccc(-c2nc(C#N)c(N3CCC(C)CC3)o2)c1	none
CC(/C=N\NC(=O)CN1CCN(Cc2ccccc2)CC1)=C\c1ccco1	GDH-TPI inh 53
Cc1nc(N)sc1C(=O)N/N=C/c1ccco1	GDH-TPI inh 37.9
O=c1ccc2ccc(O[C@@H]3O[C@H](CO)[C@@H](O)[C@H](O)[C@H]3O)c(O)c2o1	none (no result: RecA intein inh)
CCCCC[C@H](O)/C=C/[C@@H]1[C@@H](C/C=C\CCCC(=O)OC)[C@@H](O)C[C@H]1O	RecA intein inh 40.6 (no result: CCHFV vOTU inh)
CC(=O)c1cc(-c2cnn(Cc3ccccc3)c2)c(=O)n2c1CCC2	none (no result: GDH-TPI inh, RecA intein inh, Mtb FBA inh)
COc1cc2sc(-c3ccc(S(C)(=O)=O)cc3)c(-c3ccc4c(c3)OCO4)c2cc1OC	Mtb FBA inh 32.3 (no result: RecA intein inh)
O=C(O)CCCC(=O)N1CCN(c2nc(-c3ccccc3Cl)c3cc(Br)ccc3n2)CC1	none
CC(C)c1ccc(/C=N/NC(=O)c2nnn(-c3nonc3N)c2CSC2=NCCS2)cc1	RecA intein inh 33.8
COP(=O)(OC)c1nc(-c2ccc(C)cc2)oc1N1CCCCC1	Mtb FBA inh active
COc1cc2c(cc1OC)CN(C(=O)C1CCN(S(=O)(=O)c3ccccc3F)CC1)CC2	none
CCOc1cc2[nH]c(=S)n(CCCN(CC)CC)c(=O)c2cc1OCC	none
CCCCN(C)S(=O)(=O)c1cc2c(cc1Br)CCN2C(=O)C1CC1	none (no result: RecA intein inh)
CCOC(=O)c1cccc(NC(=O)CCc2nnc3ccc(N4CCCCC4)nn23)c1	Mtb FBA inh active
CC(C)(C)c1ccccc1NC(=O)CN1C(=O)NC2(CCCCCC2)C1=O	none (no result: RecA intein inh)
CCOC(=O)C1=CN(Cc2ccco2)S(=O)(=O)N(CC)C1c1ccc(C(F)(F)F)cc1 (centres undefined)	none (no result: RecA intein inh)
O=C(O)c1ccc(N/N=C/C=C/c2ccc([N+](=O)[O-])o2)cc1	GDH-TPI inh 31
O=c1[nH]cc(S(=O)(=O)N2CCN(c3ccc(F)cc3)CC2)c(=O)[nH]1	none (no result: RecA intein inh)
Cc1cn(C(=O)c2ccccc2)c(=S)n1-c1ccc(Cl)cc1	GDH-TPI inh 33.6
COCCn1c(SCc2ccc(F)cc2)nc2c1c(=O)[nH]c(=O)n2C	none
CN(C)/C=C/C(=O)c1cccc(Cl)c1	GDH-TPI inh 42
COc1ccc(CNc2ncnc3c2[nH]c2ccccc23)cc1	none
Cc1ccc(-n2ncc3c2CC(C)(C)CC3NC(=O)CCc2ccc(=O)[nH]n2)cc1 (centres undefined)	none
COc1ccc2cc(C(=O)C3CCCN(C(=O)c4cncs4)C3)ccc2c1 (centres undefined)	Mtb FBA inh 152 (no result: RecA intein inh)
COc1c2ccoc2nc2c(OC)c(OCC(O)C(C)(C)O)ccc12 (centres undefined)	Mtb FBA inh 146 (no result: RecA intein inh)
COCC(=O)N(C)C[C@@H]1Oc2ncc(Br)cc2C(=O)N([C@@H](C)CO)C[C@H]1C	none (no result: RecA intein inh)
CN(C)/C=C/C(=O)c1ccc(Oc2ncccn2)cc1	none
O=C(Nc1ccc(C(=O)O)cc1)/C(=C\C=C\c1ccccc1)NC(=O)c1ccccc1Cl	GDH-TPI inh 56
CC(C)(C)C(=O)c1c(N)[nH]c(C(=O)c2ccccc2)c1-c1ccc(C(F)(F)F)cc1	none (no result: GDH-TPI inh, RecA intein inh, Mtb FBA inh)
O=C(Nc1ccc2c(c1)CCC2)c1ccc(F)cc1	Mtb FBA inh 117
Nc1c(Cl)ncnc1Nc1ccc(C(=O)O)cc1	none (no result: RecA intein inh)
CN1CCN(c2ncnc3c2[nH]c2ccc(F)cc23)CC1	none (no result: RecA intein inh)
CCOC(=O)[C@]12CCCC=C1N(Cc1ccc(OC)cc1)C(=O)[C@@H]2CC(=O)N1CCCC1	none (no result: GDH-TPI inh, RecA intein inh, Mtb FBA inh)
O=C(CN1CCN(Cc2ccccc2)CC1)N/N=C\C=C/c1ccco1	GDH-TPI inh 43
O=C(N/N=C/C(Br)=C/c1ccccc1)c1cnccn1	GDH-TPI inh 37
COc1ccc(/C=C/C(=O)NC(=S)Nc2ccc(S(=O)(=O)Nc3cc(C)on3)cc2)cc1	GDH-TPI inh 35
Cc1cc(C)c(S(C)(=O)=O)c(Oc2ccc(F)cc2)n1	none
COc1ccccc1NC(=S)N/N=C/c1cccc(C)c1	none
CCC(CC)C(=O)Nc1nnc(S(=O)(=O)N2CCCc3ccccc32)s1	none
CC(Nc1c[nH]c(=O)[nH]c1=O)c1ccccc1 (centres undefined)	RecA intein inh 61.2
CCCC(C)C(=O)Nc1ccc(Cl)cn1 (centres undefined)	GDH-TPI inh 31
O=C(Cn1nc(-c2ccccc2)ccc1=O)NCCc1ccc(F)cc1	none (no result: GDH-TPI inh, RecA intein inh, Mtb FBA inh)
O=C(COC(=O)C1(c2ccccc2F)CCCC1)N1CCNC1=O	none (no result: RecA intein inh)
O=C(O)COc1ccccc1/C=C1\SC(=S)N(NC(=O)c2ccccc2O)C1=O	GDH-TPI inh 33
O=C(N/N=C/c1ccc([N+](=O)[O-])o1)c1cc(-c2cccc(Br)c2)nc2ccccc12	GDH-TPI inh 39
C/C(CC(=O)Nc1ccc(Cl)cc1)=N\NC(=O)C(=O)N1CCCCC1	RecA intein inh 78
CCc1c(C)sc(NC(=O)c2cc(-c3ccc(OC)c(OC)c3)on2)c1C#N	none (no result: RecA intein inh)
COc1ccc(/C=N/NC(=O)c2ccc3nc[nH]c3c2)cc1	none
CCNC(=O)N1CCCC(C(=O)c2ccc3cc(OC)ccc3c2)C1 (centres undefined)	none
C=CCN1C(=O)[C@@H](CC(=O)N2CCCCC2)[C@]2(C(=O)OC)CCCCC=C12	none (no result: GDH-TPI inh, RecA intein inh, Mtb FBA inh)
NCCSC1CC(=O)N(c2ccc(Cl)c(Cl)c2)C1=O (centres undefined)	Mtb FBA inh 47
Cc1cc(Br)c2nc(-c3cccc(Br)c3)c(Cc3cccc(Cl)c3)n2c1	none (no result: GDH-TPI inh, RecA intein inh, Mtb FBA inh)
Cc1ccc(NC(=O)C2CC(=O)N/C(=N/N=C/c3ccco3)S2)cc1C (centres undefined)	GDH-TPI inh 52 (no result: CCHFV vOTU inh)
NS(=O)(=O)c1ccc(-c2ccc(/C=N/NC(=O)c3ccc([N+](=O)[O-])cc3)o2)cc1	GDH-TPI inh 62
COCc1c(C(=O)N/N=C/c2c[nH]c3ccccc23)nnn1-c1nonc1N	GDH-TPI inh 43.6
O=C(O)c1ccccc1NN=Cc1ccccc1	GDH-TPI inh 35.8 (no result: RecA intein inh)
Cc1nn(CC(=O)NCc2cccs2)c(=O)c2nn(-c3ccccc3)c(C)c12	none
COc1ccc(C2=CC(c3ccco3)n3ncnc3N2)cc1 (centres undefined)	Mtb FBA inh 71 (no result: CCHFV vOTU inh, RecA intein inh)
Cc1cccc(NC(=O)c2ccc(Cl)c(S(=O)(=O)N3CCCCC3)c2)n1	none
CC(=O)c1c(C)oc2c1C(=O)c1ccccc1C2=O	none
CC(C)(C)c1ccc(/C=C2/SC(N3CCCC3)=NC2=O)cc1	GDH-TPI inh 37
Cc1ccn2c(C(=O)N/N=C\c3ccccc3[N+](=O)[O-])c(C)nc2c1	GDH-TPI inh 44.4
Cc1cccn2c(=O)c3cc(C(=O)NCCN4CCOCC4)c(=N)n(Cc4ccc(F)cc4)c3nc12	Mtb FBA inh 156
Cc1cc(=O)oc2c(C)c(OCC(=O)N3CCN(c4ccccc4)CC3)ccc12	none
CC(C)(C)C(=O)N1N=C(c2ccc(NS(C)(=O)=O)cc2)CC1c1cccs1 (centres undefined)	Mtb FBA inh 112.1
Cc1cccn2c(=O)c3cc(C(=O)NCCN4CCOCC4)c(=N)n(CCN4CCOCC4)c3nc12	Mtb FBA inh 151
O=S(=O)(Cc1ccccc1)c1cnc2ccccc2n1	RecA intein inh 30
